# Results from PubChem BioAssay (NCATS).
# Results filed as inconclusive are left out. Activity calls are given as the source filed them. The call rests on the fitted dose curve; in most records, active means well fitted cell-killing curve with a large enough effect; inconclusive means small, poorly fitted or top-dose-only effect; inactive means flat fitted curve, though single readings scatter.
# Assay: Cell Viability - LYMP2-013 (AID 970);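 further: cells exposed to compound for 24 h at 37 °C; 0% = DMSO only and full inhibition = tetraoctylammonium bromide control; nearly all actives have a fitted effect of over 55% in size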
# Settings: LYMP2-013 lymphoblastoid cells viability; series mostly up to 92.2 µM; activity change, negative = cytotoxic: at the top concentration
# Text: NIH Chemical Genomics Center [NCGC]
# NIH Molecular Libraries Screening Centers Network [MLSCN]
# National Institutes of Environmental Health Sciences [NIEHS]
# National Toxicology Program [NTP]
# We have developed a 1536-well cell-based assay for quantitative high throughput screening (qHTS) against a number of cell lines to determine in vitro cytotoxicity of small molecules. This particular assay uses a human lymphoblastoid cell line (LYMP2-013) purchased from Coriell Institute for Medical Research.
# NCGC Assay Protocol Summary:
# The CellTiter-Glo luminescent cell viability assay (Promega) is a homogeneous method to measure the number of viable cells in culture. The end point readout of this assay is based on quantitation of intracellular ATP, an indicator of metabolic activity, using the luciferase reaction. Luciferase catalyzes the oxidation of beetle Luciferin to oxyluciferin and light in the presence of ATP. The luminescent signal is proportional to amount of ATP present.
# Using the CellTiter-Glo luminescent cell viability assay, the amount of cellular ATP was measured in the lymphoblastoid cell line with complete culture medium following compound treatment for 24 hours. The assay was performed in opaque white Kalypsys 1536-well plates. In the screen, tetraoctylammonium bromide was used as positive control. Library compounds were measured for their ability to cause acute toxicity in the cell line, as reflected by a decrease in intracellular ATP levels, in a concentration-dependent manner. […] AC50 values were determined from concentration-response data modeled with the standard Hill equation.
# qHTS protocol for CellTiter Glo lymphoblastoid cellular assay
# [Step] [Parameter] [Value] [Description]
# 1. Reagent; 5 uL; 2500 lymphoblastoid cells/well
# 2. Time; 5 hr; 37 C incubation
# 4. Controls; 23 nL; Tetraoctylammonium bromide 6.4pM to 92 uM
# 5. Time; 24 hr; 37 C incubation
# 6. Reagent; 5 uL; CellTiter Glo reagent
# 7. Time; 30 min; Room Temperature
# 8. Detection; Luminescence; Viewlux plate reader
# Keywords: cell viability, cytotoxicity, lymphoblastoid cell line, luminescence, NTPHTS, NTPHTS_NCGC, NIEHS, DSSTox, MLSMR, MLSCN, NIH Roadmap, qHTS, NCGC
row,SMILES,"activity change, negative = cytotoxic"
1,O=[N+]([O-])c1ccc(O)c([N+](=O)[O-])c1,0.892% (inactive)
2,ClCC(Cl)CCl,1.8% (inactive)
3,O=C(O)C(Cl)(Cl)Br,-0.319% (inactive)
4,ClC(Cl)(Cl)C(Cl)(Cl)Cl,0.352% (inactive)
5,N#CCc1ccccc1,-2.16% (inactive)
6,O=C(O)C(Br)CBr (stereo not given),-19.2% (inactive)
7,[O-][Cl+]O,-10.2% (inactive)
8,N#CCBr,-20.3% (inactive)
9,Cc1ccc(N)cc1C,-7.79% (inactive)
10,CC(C)OC(=O)Cc1ccccc1,-1.35% (inactive)
11,CCCCCCCCCCCCCl,-5.05% (inactive)
12,Cc1cc(Cl)ccc1O,-0.624% (inactive)
13,COc1ccccc1N,1.8% (inactive)
14,O=C(O)CCl,-3.82% (inactive)
15,C1CC2OC2CC1C1CO1 (stereo not given),-10% (inactive)
16,ClCC(Cl)Cl,0.948% (inactive)
17,ClC(Cl)C(Cl)Cl,4.17% (inactive)
18,[N-]=[N+]=[N-],-1.84% (inactive)
19,CCN(CC)N=O,-1.63% (inactive)
20,O=C(O)c1cc(Cl)ccc1Cl,-12.1% (inactive)

row,SMILES,"activity change, negative = cytotoxic"
1,C(CCOCC1CO1)COCC1CO1 (stereo not given),-13.4% (inactive)
2,c1ccc(OCC2CO2)cc1 (stereo not given),-8.99% (inactive)
3,[O-][Cl+2]([O-])O,-2.22% (inactive)
4,c1ccoc1,-6.03% (inactive)
5,N#C/C(N)=C(/N)C#N,-6.42% (inactive)
6,CCCN(CCC)c1c([N+](=O)[O-])cc(C(F)(F)F)cc1[N+](=O)[O-],-4.86% (inactive)
7,C=CCc1cc(OC)c2c(c1)OCO2,-1.91% (inactive)
8,C[N+](=O)[O-],-5.23% (inactive)
9,CC(C)[N+](=O)[O-],-1.2% (inactive)
10,NC1CCC(CC2CCC(N)CC2)CC1 (stereo not given),-21.9% (inactive)
11,CC(C)(COCC1CO1)COCC1CO1 (stereo not given),-4.18% (inactive)
12,CCC[N+](=O)[O-],-7.72% (inactive)
13,O=NN1CCCCC1,-3.07% (inactive)
14,C=C(Cl)CSC(=S)N(CC)CC,-13% (inactive)
15,CCOC(=O)C1OC1(C)c1ccccc1 (stereo not given),-2.18% (inactive)
16,Nc1ccc(-c2ccc(N)cc2)cc1,-10.9% (inactive)
17,c1ccc(Nc2ccc(Nc3ccccc3)cc2)cc1,-3.31% (inactive)
18,C=C(Cl)CCl,-8.28% (inactive)
19,Nc1cc(Cl)cc(C(=O)O)c1Cl,-1.08% (inactive)
20,ClC(Cl)Br,0.408% (inactive)
